“And” between values parts separate entries of the source, which are not always exact repeats. Identical values can stand only once. Records with an inconclusive call do not appear. A call without a number means that no potency is given here. The source made the active and inactive calls. Unless noted, calls follow the shape of the dose curve; as a rule, active = well fitted curve in the direction sought with a large enough effect in the repeat runs; inconclusive = weak or mixed curves; inactive = no such curve, though single readings can be large; an effect the other way counts as inactive or inconclusive.
Legend:
[1] = qHTS assay to identify small molecule antagonists of the glucocorticoid receptor (GR) signaling pathway - cell viability counter screen (AID 720693); also: nearly all actives have a fitted effect of over 55% in size
[2] = qHTS assay for identifying genotoxic compounds that show differential cytotoxicity against isogenic chicken DT40 cell lines with known DNA damage response pathways - wild type cell line (AID 743012); also: nearly all actives have a fitted effect of over 60% in size; also: potency is read from the fitted curve at half-maximal effect
Outline: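 Wild type DT40, 300 cells/well, ~0.5 h settle at 37 C/5% CO2; compounds in DMSO added by pintool; 40 h at 37 C/5% CO2; CellTiter-Glo, 30 min RT; luminescence.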

[3] = qHTS assay for identifying genotoxic compounds that show differential cytotoxicity against isogenic chicken DT40 cell lines with known DNA damage response pathways - Rev3 mutant cell line (AID 743014); also: nearly all actives have a fitted effect of over 55% in size; also: potency is read from the fitted curve at half-maximal effect
[4] = qHTS assay for identifying genotoxic compounds that show differential cytotoxicity against isogenic chicken DT40 cell lines with known DNA damage response pathways - Rad54/Ku70 mutant cell line (AID 743015); also: nearly all actives have a fitted effect of over 60% in size; also: potency is read from the fitted curve at half-maximal effect
[5] = target: Androgen receptor (Homo sapiens) (UniProt P10275); assay: qHTS assay to identify small molecule agonists of the androgen receptor (AR) signaling pathway (AID 743036; active = well fitted activation curve with a large enough effect in the signal ratio in the repeat runs, with a control signal flat, not every such curve was filed as active; the % refers to the signal ratio)
Sequence of Androgen receptor (Homo sapiens) (P10275 whole entry, looked up): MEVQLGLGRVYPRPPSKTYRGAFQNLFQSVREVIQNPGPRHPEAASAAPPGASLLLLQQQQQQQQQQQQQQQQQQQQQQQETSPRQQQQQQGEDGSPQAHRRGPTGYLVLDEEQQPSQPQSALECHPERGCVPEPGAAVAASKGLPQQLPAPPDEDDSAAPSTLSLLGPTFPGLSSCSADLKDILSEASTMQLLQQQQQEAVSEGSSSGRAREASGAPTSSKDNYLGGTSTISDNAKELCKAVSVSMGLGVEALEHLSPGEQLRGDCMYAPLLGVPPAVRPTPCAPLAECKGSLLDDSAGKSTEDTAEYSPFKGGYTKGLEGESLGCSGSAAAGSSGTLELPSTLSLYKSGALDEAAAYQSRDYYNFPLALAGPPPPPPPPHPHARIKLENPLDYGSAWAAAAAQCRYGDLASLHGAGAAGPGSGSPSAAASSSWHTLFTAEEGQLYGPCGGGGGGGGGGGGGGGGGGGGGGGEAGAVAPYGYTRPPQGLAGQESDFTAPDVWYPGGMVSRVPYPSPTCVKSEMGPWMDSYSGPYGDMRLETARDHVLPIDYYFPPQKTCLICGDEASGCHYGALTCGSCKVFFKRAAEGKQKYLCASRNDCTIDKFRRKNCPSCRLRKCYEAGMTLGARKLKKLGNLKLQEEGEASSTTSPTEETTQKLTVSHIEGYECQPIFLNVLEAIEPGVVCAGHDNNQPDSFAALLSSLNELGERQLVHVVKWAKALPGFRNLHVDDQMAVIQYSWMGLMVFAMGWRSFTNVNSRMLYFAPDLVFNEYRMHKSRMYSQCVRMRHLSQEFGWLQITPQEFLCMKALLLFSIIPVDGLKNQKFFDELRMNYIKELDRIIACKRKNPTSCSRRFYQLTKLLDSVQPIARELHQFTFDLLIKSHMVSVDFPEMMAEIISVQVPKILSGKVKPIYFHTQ
Outline: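 Quantitative HTS of the Tox21 10K library in HEK293 cells bearing a stably integrated UAS-controlled beta-lactamase reporter. Compound exposure lasted 16 h at 37C. Reporter activity was detected by FRET substrate fluorescence after 2 h at room temperature.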

[6] = qHTS assay to identify small molecule antagonists of the androgen receptor (AR) signaling pathway using the MDA cell line - cell viability counter screen (AID 743041; also: nearly all actives have a fitted effect of over 45% in size; also: potency is read from the fitted curve at half-maximal effect)
Outline: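 R1881-driven MDA-kb2 AR-luc cells, 3,000/well, were dosed with library compounds for 16 h; cell health came from CellTiter-Fluor fluorescence in the reporter wells.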

[7] = target: Androgen receptor (Homo sapiens) (UniProt P10275); assay: qHTS assay to identify small molecule antagonists of the androgen receptor (AR) signaling pathway (AID 743035; active = well fitted inhibition curve with a large enough effect in the signal ratio in the repeat runs, not every such curve was filed as active; the % refers to the signal ratio)
Outline: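 Fluorescence from a beta-lactamase FRET substrate (LiveBLAzer B/G, 2 h, room temperature) measured inhibition of R1881-stimulated signaling in GeneBLAzer AR-UAS-bla HEK293 cells exposed to compound for 16 h at 37C.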

[8] = target: Androgen receptor (Homo sapiens) (UniProt P10275); assay: qHTS assay to identify small molecule antagonists of the androgen receptor (AR) signaling pathway using the MDA cell line (AID 743042; also: nearly all actives have a fitted effect of over 55% in size)
Outline: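 Antagonist mode: compounds plus R1881 agonist added to MDA-kb2 AR-luc cells, incubated 16 h at 37C. Luciferase reporter luminescence quantified, with multiplexed CellTiter-Fluor readout for cell viability.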

[9] = qHTS assay to identify small molecule antagonists of the androgen receptor (AR) signaling pathway - cell viability counter screen (AID 743033; also: nearly all actives have a fitted effect of over 45% in size)
[10] = target: Androgen receptor (Homo sapiens) (UniProt P10275); assay: qHTS assay to identify small molecule agonists of the androgen receptor (AR) signaling pathway using the MDA cell line (AID 743040; also: nearly all actives have a fitted effect of over 20% in size)
Outline: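 After a 5 h incubation at 37C and 0% CO2, MDA-kb2 reporter cells were dosed with compounds in DMSO and kept 16 h under the same conditions. Luciferase activity was then read as luminescence with ONE-Glo.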

| SMILES | Potency [1] | Potency [2] | Potency [3] | Potency [4] | Potency [5] | Potency [6] | Potency [7] | Potency [8] | Potency [9] | Potency [10] |
| --- | --- | --- | --- | --- | --- | --- | --- | --- | --- | --- |
| COc1cc2ncnc(Nc3ccc(F)c(Cl)c3)c2cc1OCCCN1CCOCC1 | inactive | 26.6 µM (active) | 26.6 µM (active) | 21.1 µM (active) | inactive | inactive |  |  |  |  |
| O=C(N[C@@H](c1ccccc1)[C@@H]1CCCCN1)c1cccc(C(F)(F)F)c1Cl | inactive | 12.2 µM (active) | 13.7 µM (active) | 15.4 µM (active) |  | 24.3 µM (active) |  |  |  |  |
| COc1cc2[nH]c(=O)[nH]c(=O)c2cc1OC | inactive | inactive | inactive | inactive |  | inactive |  |  |  |  |
| CCN(CC)CCNC(=O)c1ccc(NC(C)=O)cc1 | inactive | inactive | inactive | inactive | inactive |  | inactive | inactive |  |  |
| CCn1nc(C)c2c1C(=O)NCC(c1ccc(O)cc1)=N2 | inactive | 61.1 µM (active) | 34.4 µM (active) |  |  | inactive |  |  | inactive |  |
| COCC(O)CO (configuration not stated) | inactive | inactive | inactive | inactive |  | inactive |  |  |  |  |
| Cc1cc(C(=C2C=CC(=Nc3ccc(S(=O)(=O)O)cc3S(=O)(=O)O)C=C2)c2ccc(Nc3ccc(S(=O)(=O)O)cc3)cc2)ccc1N | inactive | inactive | inactive |  |  |  |  |  | inactive |  |
| CCC(C)=O | inactive | inactive | inactive | inactive |  | inactive |  |  |  |  |
| O=C(O)Cc1ccc(-c2ccccc2)cc1 | inactive | inactive | inactive | inactive | inactive | inactive | inactive | inactive |  | inactive |
| CCN(Cc1cccc(S(=O)(=O)O)c1)c1ccc(C(=C2C=CC(=[N+](CC)Cc3cccc(S(=O)(=O)[O-])c3)C=C2)c2ccccc2)cc1 | inactive | inactive | inactive | inactive |  | inactive |  |  | inactive |  |
| C=CCOC(=O)/C=C\C(=O)OCC=C | inactive | inactive | inactive | inactive | inactive |  | inactive | inactive |  | inactive |
| CC(Cl)C(Cl)Cl (configuration not stated) | inactive | inactive | inactive | inactive |  | inactive |  |  |  |  |
| COC(=O)CC(=O)C(C)(C)C | inactive | inactive | 61.1 µM (active) |  |  | inactive |  |  | inactive |  |
| CC(=O)CC(c1ccc([N+](=O)[O-])cc1)c1c(O)c2ccccc2oc1=O (configuration not stated) | inactive | inactive | inactive | inactive |  | inactive |  |  |  |  |
| CC1CC(=O)NN=C1c1ccc(NCC(C)(C)NCC(O)COc2cc(Cl)ccc2C#N)cc1 (configuration not stated) | inactive | 0.668 µM (active) | 0.376 µM (active) | 0.668 µM (active) |  | inactive |  |  |  |  |
| CC(=O)OCC(=O)[C@@]12OC(C)(C)O[C@@H]1C[C@H]1[C@@H]3C[C@H](F)C4=CC(=O)C=C[C@]4(C)[C@@]3(F)[C@@H](O)C[C@@]12C | inactive | inactive | inactive | inactive |  | inactive |  |  |  |  |

| SMILES | Potency [1] | Potency [2] | Potency [3] | Potency [4] | Potency [5] | Potency [6] | Potency [7] | Potency [8] | Potency [9] | Potency [10] |
| --- | --- | --- | --- | --- | --- | --- | --- | --- | --- | --- |
| CC1=CC(O)CC(C)(C)C1 (configuration not stated) | inactive | inactive | inactive | inactive |  | inactive |  |  |  |  |
| O=C(Nc1ccc([N+](=O)[O-])cc1)Nc1ccc([N+](=O)[O-])cc1 | inactive | 10.6 µM (active) | 10.6 µM (active) | 11.9 µM (active) |  | inactive |  |  |  |  |
| O=C(O)c1ccc(CO)o1 | inactive | inactive | inactive | inactive |  | inactive |  |  | inactive |  |
| CC(C)=CC=O | inactive | inactive | inactive | inactive |  | inactive | inactive | inactive |  |  |
| CN1C(=O)CC(C)(c2ccccc2)C1=O (configuration not stated) | inactive | inactive | inactive | inactive |  | inactive |  |  |  |  |
| N#C/C(=C1/SC[C@@H](c2ccc(Cl)cc2Cl)S1)n1ccnc1 | inactive | 21.1 µM (active) and 13.3 µM (active) and 26.6 µM (active) | 26.6 µM (active) and 29.8 µM (active) | 26.6 µM (active) and 23.7 µM (active) and 33.5 µM (active) |  | inactive |  |  |  |  |
| CCCOC(=O)c1ccc(C(=O)OCCC)nc1 | inactive | inactive | inactive | inactive |  | inactive |  | inactive | inactive |  |
| CSc1ccc(Oc2ccc(S(N)(=O)=O)cc2CN(C)C)cc1C | inactive | 24.3 µM (active) | 27.3 µM (active) | 61.1 µM (active) | inactive | inactive |  |  |  |  |
| CC(C)OCC1CO1 (configuration not stated) | inactive | inactive | inactive | inactive |  | inactive |  |  |  |  |
| CCCCOC(=O)CCS | inactive | inactive | inactive | inactive |  | inactive |  |  |  |  |
| c1cnc2c(n1)CCCC2 | inactive | inactive | inactive | inactive | inactive |  | inactive | inactive |  |  |
| CC1C2CC(CC2C2CCCC(O)C2)C1(C)C (configuration not stated) | inactive |  | 24.3 µM (active) |  |  | inactive |  |  |  |  |
| NC(=O)N(O)[C@@H]1COc2cc(OCc3ccccc3)ccc21 | inactive |  | 68.6 µM (active) | 61.1 µM (active) |  | inactive |  |  | inactive |  |
| CCOC(=O)C(C)Oc1ccc(Oc2nc3ccc(Cl)cc3o2)cc1 (configuration not stated) | inactive |  | 68.6 µM (active) | 61.1 µM (active) |  | inactive |  | inactive | inactive |  |
| Cc1occc1C(=O)Nc1ccc(C(=O)N2CCC(F)(F)/C(=C\C(=O)N3CCC(N4CCCCC4)CC3)c3ccccc32)cc1 | inactive | inactive |  |  | inactive |  |  | inactive | inactive |  |
